In the library only some 4.2% were active in any assay of this set; here they are far more common.
AHR act: AHR activators, primary screen, cell-based, luminescence, luciferase reporter, human; activation, % at 5 µM; 2.5% of 320,000 active; Aryl hydrocarbon receptor (Homo sapiens), P35869; AHR-responsive luciferase reporter cells; in the data active = activation above about 47%;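 note: 0% = vehicle wells and 100% = reference agonist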
Wnt act: Wnt/beta-catenin pathway activators, primary screen, cell-based, plate reader, single point; Wnt/beta-catenin reporter cell assay, activator; activation, % at 9.35 µM; 1.2% of 300,000 active; in the data active = activation above about 30%, passing the limit was not always enough;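 note: 0% = neutral control wells and 100% = positive control wells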
FXN GAA850 act: FXN promoter activators, primary screen, cell-based, luciferase luminescence, HEK293 lucGAA850 | activation, % at 6 µM | HEK293 lucGAA850 FXN promoter luciferase reporter, 24 h; percent of 10 µM SAHA response | 0.56% of 360,000 active | AID 540364, 2011;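 active = activation above the average of all compounds screened plus 3 SD, cutoff fixed separately per campaign, cut at about 7.5% in these data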;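 note: 0% = DMSO wells and 100% = 10 µM SAHA wells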
esBAF inh: Bmi1 luciferase reporter increase in mESCs, primary screen, esBAF inhibitor project, mouse ES cells, Bmi1 luciferase knock-in, single point. AID 602393, 2012. 2% of 350,000 active. 24 h; 100% = twice the neutral-well signal. reporter increase, % at 12.5 µM; in the data active = activation above about 40%;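 note: 0% = median of the plate's neutral control wells and 100% = double that signal; a rise in the Bmi1 reporter signal indicates esBAF inhibition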
MITF TRPM1 HTS: activators of MITF-driven TRPM1 promoter reporter, primary screen, cell-based, SK-MEL-5, luciferase, single point. SK-MEL-5 TRPM1-promoter luciferase, 24 h; % of positive control, neutral wells = 0. activation, % at 12.5 µM. 0.75% of 300,000 active;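 active = mean activation of at least 80% with every replicate also reaching 80%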;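 note: 0% = neutral control wells and 100% = parthenolide positive control wells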
Active calls of the source: *.

For CCOC(=O)C(=Cc1ccc(-n2ccnc2)cc1)C(=O)OCC the results were AHR act 0.6, Wnt act 55.6*, FXN GAA850 act -2.8, esBAF inh -6.5 and MITF TRPM1 HTS -74.3.
For COCC(=O)N1[C@H](CO)[C@H]2c3ccccc3N(C(=O)C3CC3)C[C@H]21 the results were esBAF inh 0.0.
`Cc1nc2ccc(Cl)cc2nc(C)/c1=N\O` gave AHR act 57.8*, FXN GAA850 act 2.9, esBAF inh 20.4 and MITF TRPM1 HTS 15.0.
Screening Cc1c(C(=O)/C=C/c2ccccc2F)c2cc(O)ccc2n1C returned Wnt act -3.6, FXN GAA850 act 2.0 and esBAF inh 57.0*.
Screening COC(=O)c1cc(-c2ccc(OC)c(OC)c2)n[nH]1 returned AHR act 15.6, Wnt act -3.1, FXN GAA850 act -0.9, esBAF inh 8.5 and MITF TRPM1 HTS -4.4.
For Cc1nc2ccc(S(=O)(=O)Nc3cccc(-c4nc5cccnc5s4)c3C)cc2s1 the results were AHR act 0.8, Wnt act -6.4, FXN GAA850 act 0.1, esBAF inh -8.7 and MITF TRPM1 HTS -5.4.
Screening CCCC(=O)Nc1ccc2c(c1)OC[C@@H](C)N(C(=O)Cc1ccccn1)C[C@@H](C)[C@H](OC)CN(C)C2=O returned esBAF inh -3.3.
Screening O=C(Nc1ccc(C(F)(F)F)cc1)c1ccccc1 returned AHR act 53.3*, Wnt act 21.2, FXN GAA850 act 1.3, esBAF inh 53.5* and MITF TRPM1 HTS 99.5*.
`O=C1C=C(c2ccc3[nH]ccc3c2)CCC1` gave AHR act 3.0, Wnt act 46.4*, FXN GAA850 act 3.3, esBAF inh 88.0* and MITF TRPM1 HTS inconclusive.
`Cc1ccc(NC(=O)c2ccccc2F)c(NC(=O)c2ccccc2F)c1` gave AHR act 72.9*, Wnt act 26.0, FXN GAA850 act 3.8 and esBAF inh 57.6*.
Screening C[C@@H]1CN([C@@H](C)CO)C(=O)c2cc(NS(=O)(=O)c3ccc(Cl)cc3)ccc2O[C@@H](C)CCCCO[C@@H]1CN(C)C(=O)Nc1ccc(C(F)(F)F)cc1 returned esBAF inh 5.3.
Screening COc1ccc(N2CCN(C(=O)C3Cc4ccccc4CN3C(=O)c3ccccc3)CC2)cc1 (configuration not stated) returned AHR act 5.9, Wnt act 15.8, FXN GAA850 act 3.0, esBAF inh 72.4* and MITF TRPM1 HTS 47.5.

Source: PubChem BioAssay (several laboratories)
